Source: PubChem BioAssay AID2716 (Broad Institute, 2010)
Where “and” joins values, the source holds several entries; their conditions need not be identical. Equal values may be shown once. Among all 320,000 compounds or so, about 3,300 (1%) were called active.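 How the source made its calls: active means every valid replicate shows activation above 250% relative to neutral control wells; inactive means the rest, any valid replicate at or below 250%.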 What follows is part of a selection rich in actives, with near analogues and random picks from the rest.

Experiment: yeast Mot1-301 growth rescue at high temperature, primary screen, SUMOylation pathway inhibitor project, S. cerevisiae, ATP luminescence, 38.5C (AID 2716);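 further: OY570 slx delta 5 strain wells were the positive control but not used for scaling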
Conditions: S. cerevisiae Mot1-301 growth rescue, at 18.8 µM, active compounds read high, percent above DMSO median, 100 means doubled

Growth rescue, active:
CC(C)Cc1nc(N2CCOCC2)c(C#N)c2c1CCC2 469%
O=c1c2c(ncn1Cc1ccccc1)nc1n2CCC1 490%
Cc1cccc(N(C(=O)c2ccc(CN3CCOCC3)o2)C(C(=O)NC2CCCCC2)c2ccc(F)cc2)c1 (centres undefined) 647%
COc1ccccc1CSc1ncc(-c2ccc([N+](=O)[O-])cc2)[nH]1 1260%
Cc1cc(C)c2nc(-c3cccnc3)cc(C(=O)Nc3ccc(S(=O)(=O)Nc4onc(C)c4C)cc3)c2c1 404%
COc1ccccc1/C=C/C(=O)NC(=S)N1CCOCC1 413%
CCOc1cc(/C=N/O)cc(Br)c1OC 341%
Cc1ccc(S(=O)(=O)N2[C@@H](c3ccc(Br)cc3)C(C(=O)O)=C[C@H]2CC2CCCC2)cc1 800%
CC(=O)N1CCc2cc(Br)cc(S(=O)(=O)CCC(=O)Nc3c(C)n(C)n(-c4ccccc4)c3=O)c21 461%
Cc1ccc2nc(-c3ccc(NC(=O)CN(C)S(=O)(=O)c4ccccc4)cc3)sc2c1 574%
O=C1CC(c2ccccc2)C(=O)N1c1cccc(O)c1 (centres undefined) 564%
Oc1c(Cl)cc(Cl)c(Cl)c1Cc1c(O)c(Cl)cc(Cl)c1Cl 482% and 481%
COc1ccc(C(C[N+](=O)[O-])n2nc(C)cc2C)cc1 (centres undefined) 383%
COc1cccc(-n2c(SCC(=O)NC3CCCCC3)nc3n[nH]c(C)c3c2=N)c1 1070%
C=CCC(NCCCO)c1cccc(OC)c1OC (centres undefined) 1100%
COc1ccc(N2C(=O)C(CC(=O)Nc3ccc(F)cc3)N(CCc3cccs3)C2=O)cc1 (centres undefined) 700%
COc1ccc(/C=C(\C#N)C(=O)NCCCn2ccnc2)cc1 429%
Cc1nc2sc(C(c3ccco3)N3CCOCC3)c(O)n2n1 (centres undefined) 853%
CCc1cc(=O)oc2cc(C)cc(OCC(=O)N3CCC[C@@H]3C(=O)O)c12 694%

Growth rescue, inactive:
COc1ccc(OC)c(NC(=O)CSc2nc(-c3ccccc3)cc(=O)[nH]2)c1 371%
Cc1ccc(C(=O)N/C(=C\c2ccc(F)cc2)C(=O)NCCN2CCOCC2)cc1 49.4%
CCc1ccc(C(=O)COC(=O)c2ccco2)cc1 2.04%
Cc1ccc(NC(=O)CCC(=O)N/N=C/c2ccco2)c(C)c1 -4.26%
CCOc1c(OC)cc(C2C(C#N)=C(N)Oc3n[nH]c(-c4ccncc4)c32)cc1OC (centres undefined) 365%
COC(=O)CCCC1=CC2=CC(=O)C(C)(OC(=O)c3cccs3)C(=O)C2=CN1CC1CC1 (centres undefined) 414%
CSc1nc(N(C)NC(=O)c2cccc(C)c2)c2ccccc2n1 -1.55%
CCN1CCN(c2sc(S(C)(=O)=O)nc2S(=O)(=O)c2ccc(Cl)cc2)CC1 2.93%
COc1ccc(C2CC(=O)Nc3sc(=N)c4c(N)c(C#N)c(N)nc4c32)cc1OC (centres undefined) -31.5%
COC(=O)c1ccc(CSc2ccc3nnc(-c4ccccc4)n3n2)o1 -8.47%
CCCCn1c(-c2cccc(C)c2)nc2cc3[nH]c(=O)c(C(C)C)nc3cc21 -29.3%
CC1C(=O)N2CCCc3cc(S(=O)(=O)NCc4ccc(F)cc4)cc1c32 (centres undefined) -4.02%
CC(C)C(NC(=O)c1ccc(Cl)cc1)C(=O)O (centres undefined) 5.56%
CN(CCc1ccccc1)c1ccc([N+](=O)[O-])cn1 9.85%
O=S(=O)(Nc1ncnc2sccc12)c1cccc(F)c1 5.08%
CCOc1ccc2nc(N(CCCN(C)C)C(=O)c3ccc(C(=O)c4ccccc4)cc3)sc2c1 1.2%
CCN1CCN(C(C(=O)NC2CCCC2)c2cc3c(cc2[N+](=O)[O-])OCO3)CC1 (centres undefined) -4.81%
COc1ccc(CNC(=O)COC(=O)c2ccc(C)c(S(=O)(=O)N3CCOCC3)c2)cc1OC -6.82%
COc1ccc(OC)c(NC(=O)c2ccc3c(c2)C(=O)N(c2ccc(OC(C)=O)cc2)C3=O)c1 -1.05%
CC12CN(NC(=O)c3ccc(Cl)cc3)C3(C#N)CC1CCC23C (centres undefined) 42.1%
CC1CCCCN1CCCNc1ccc(C(CC(N)=O)NC(=O)c2ccccc2)cc1[N+](=O)[O-] (centres undefined) -18.3%
[O-][n+]1ccc(OCc2ccccc2)cc1 -10%
CN1CCN(S(=O)(=O)c2cccc(C(=O)Nc3cccc(S(N)(=O)=O)c3)c2)CC1 -8.57%
O=C(CNC(c1ccccc1)c1ccccc1)Nc1ccc(F)cc1 14.1%
CCOC(=O)c1c(S(=O)(=O)Nc2cccc(Cl)c2)c(C)n(C)c1C -7.89%
O=C(NCc1ccccc1Cl)NC(=O)c1csc([N+](=O)[O-])c1 -7.29%
Cc1ccc(S(=O)(=O)N(C)C)cc1NC(=O)COC(=O)/C=C/c1cccs1 -3.27%
COc1ccc(OCCCC(=O)Oc2ccc(OC)cc2)cc1 -3.53%
CCOC(=O)C1CCN(C(=O)Cn2nc(C)c3c(C)n(-c4ccccc4)nc3c2=O)CC1 34.9%
N/C(=N\OC(=O)Nc1ccccc1)c1ccno1 4.96%
COC(=O)Cc1ccc(OC(=O)C2CCN(S(=O)(=O)c3ccc(OC)c(OC)c3)CC2)cc1 -14.9%
C=Cn1c(C(=O)O)ccc1-c1ccc(OC)cc1 6.91%
CO/N=C(\C(=O)N[C@@H]1C(=O)N2C(C(=O)O)=C(COC(C)=O)CS[C@H]12)c1csc(N)n1 (stereo in doubt) -1.64% and 233%
CNS(=O)(=O)c1ccc(NC(=O)Nc2ccc3c(c2)OCO3)cc1 -8%
Cc1cc(=O)n2nc(N3CCCC(C(=O)NCc4ccc(Cl)cc4)C3)sc2n1 (centres undefined) 7.79%
O=C(NCc1ccc(Cl)cc1)C(=O)NCC1CCCN1S(=O)(=O)c1cccs1 (centres undefined) -0.245%
CCCCNC(=O)c1ccccc1NC(=O)c1ccccc1N(C)S(C)(=O)=O -4.15%
COc1ccc(Cl)cc1NC(=O)CNc1ccccc1F 0.922%
Cc1ccc(S(=O)(=O)CCC(=O)OCc2ccccc2)cc1 -4.25%
CCOC(=O)COc1ccc([N+](=O)[O-])cc1 319%
COc1ccc(CCNC(=O)COC(=O)C2CC2C)cc1 (centres undefined) 4.29%
Cc1nn(Cc2ccc(F)cc2)c(C)c1NC(=O)c1noc2c1CCc1ccccc1-2 -2.02%
C=CCC(Nc1ccccc1)c1cccc(OC)c1OC (centres undefined) -16.1%
Cc1ccc(S(=O)(=O)C2(S(=O)(=O)c3ccc(C)cc3)CCCC2)cc1 -9.93%
COc1ccc(N2C(=O)CC(Sc3n[nH]c(-c4ccc(C)cc4)n3)C2=O)cc1 (centres undefined) 257%
Cc1ccnc(N2C(=O)c3ccccc3C2Nc2ccc3c(c2)OCCO3)c1 (centres undefined) -14%
O=C(O)CCCCCCCCCC[n+]1ccccc1 17.1%
O=C(CN1CCN(c2ccccn2)CC1)Nc1ccc(Br)cc1 5.41%
CC(=O)N(c1ccc2oc(=O)sc2c1)S(=O)(=O)c1ccc(C)cc1 1.25%
CC(C)CCNc1nc(N2CCCC2)c2c(c1C#N)CCN(C)C2 -30.6%
O=c1c2c(-c3ccccc3)ccnc2[nH]n1-c1ccccc1 -10.9%
Cc1ccc(SCC(=O)NC(=O)NCc2ccco2)c(C)c1 -8.85%
COc1cccc(NC(=O)COc2cccnc2[N+](=O)[O-])c1 8.97%
Cc1ccc(CN2CCCOCCS2(=O)=O)cc1 -17.5%
COc1ccccc1N1CCN(/N=C/c2ccc(O)cc2O)CC1 115%
O=C(COc1ccc2c3c(c(=O)oc2c1)CCCC3)NCC(O)c1ccccc1 (centres undefined) 1.8%
Cc1ccc(CSCC(=O)N(C)CC(=O)Nc2cccc(F)c2)cc1 -8.64%
CCOc1ccc(C(C)C)cc1S(=O)(=O)n1nc(C)cc1C -14.9%
COc1cc(NC(=O)CN(C)S(=O)(=O)c2ccc3nc(C)sc3c2)cc(OC)c1 -12.8%
COCCNC(=O)C(c1ccc(O)cc1)N(C(=O)CCC(=O)Nc1nccs1)c1ccc(C)cc1 (centres undefined) -11.3%
Cc1ccc(C(=O)OCC(=O)N2CCCCCC2)cc1S(=O)(=O)N1CCOCC1 6.73%
Cc1ccc(S(=O)(=O)N2CCN(c3ccccc3)CC2)cc1C 11.5%
CCOC(=O)c1cnc2ccc(F)cc2c1Nc1ccc2c(c1)OCCO2 37%
COC(=O)c1ccc(C(NC(=O)OCc2ccccc2)/C(F)=C/[C@@H](C)C(=O)O)cc1 (some centres undefined) -2.48%
Cc1onc(-c2ccccc2Cl)c1C(=O)OCC(=O)c1ccccc1 -4.82%
CCCCCCCCCCCCN1[C@@H](CC(C)=O)c2cc(F)cc(F)c2S1(=O)=O -17.6%
CCCC[C@H]1COCCS(=O)(=O)N1Cc1cccc(Cl)c1 -7.4%
CCN(CC)C(=O)C(=O)Nc1cccc(Br)c1 1.06%
CC(OC(=O)c1ccc(Cl)cc1O)C(=O)NCCC1=CCCCC1 (centres undefined) 17.1%
CC(C)c1cc(C(=O)O)n[nH]1 -2.94%
COc1ccc(C(=O)COC(=O)CN2C(=O)C3CC=CCC3C2=O)c(OC)c1 (centres undefined) 9.86%
COc1ccc(CCNC(=O)Cc2ccc(C)cc2)cc1OC 102%
CC(C)(C)c1nnc(N/N=C/c2ccc(O)cc2)n(N)c1=O -10.1%
Cc1ccc(C(c2sc3nc(C)nn3c2O)N2CCN(c3ccccc3)CC2)cc1 (centres undefined) 6.75%
CC(=O)c1ccc(N2CCN(C(=O)c3ccc4nc[nH]c4c3)CC2)cc1 10.1%
